From PubChem BioAssay (NCI) come the findings set out here.

Compounds without any hit were thinned out: in the full panel of roughly 83,000, 20% have a hit.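 Note: values are percent growth. 100 is the growth of untreated cells, values between 100 and 0 indicate rising inhibition; between -100 and 0 indicates cell death.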 Values without a mark were called inactive. The source made the active and inactive calls. How the source made its calls: active means growth percent below 10; inactive means the rest.

What all share (assay): NCI-60 one-dose screen, 48 h (100 = growth as untreated, 0 = no growth, -100 = all killed)
What all share (conditions): 10 µM unless noted

Test [1] has as its system SK-MEL-2 melanoma.
Test [2] relates to EKVX NSCLC.
In test [3] the test system is SN12C renal.
In test [4] the test system is UO-31 renal.
The subject of test [5] is TK-10 renal.
Test [6] relates to ACHN renal.
Test [7] relates to CAKI-1 renal.
In test [8] the test system is A498 renal.
For test [9], the system named is MOLT-4 leukemia.
Test [10] concerns CCRF-CEM leukemia.

`COc1ccc(C=C2c3ccccc3-c3ccccc32)cc1`: the growth in test [1] was 54.9%; in [2], 66.8%; in test [3] it was 61.6%; in test [4], 54.3%; in test [5] it was 68.6%; in test [6] it was 58.4%. The growth in test [7] is 49%; in test [8] it was 15.7%; in test [9], 52.3%.

As for `Nc1ccc(Cl)c([N+](=O)[O-])c1`, the growth in test [1] was 97.4%; in test [2], 92%; in [3], 105%; in test [4], 101%; in test [5] it was 103%; in test [6] it was 87%. In addition, the growth in [7] was 78.8%; in test [8], 89.5%; in [10], 94%; in test [9], 106%.

For the molecule `Oc1c(CNCCNCc2cc(Cl)cc(Cc3ccccc3)c2O)cc(Cl)cc1Cc1ccccc1`, the growth in test [1] is 27.1%; in [2], 24%; in test [3], 19.1%; in test [4] it was -20% (active); in test [5], 36.8%; in [6], 10.3%. For the same molecule, the growth was 6.39% (active) in [7], 36.2% in test [8], 8.47% (active) in [10] and 18.2% in test [9].

On to `COc1ccc(OC)c(NC=O)c1`, for which the growth in test [1] was 116%; in test [2] it was 101%; in [3], 107%; in test [4], 92%; in test [5] it was 102%; in test [6], 106%. The growth in [7] was 95.7%; in test [8] it was 103%; in [9] it was 88.2%.

For `COc1ccc(OC)c([N+](=O)[O-])c1C(=O)CNC(C)=O`, the growth was 109% in [1]; 97.5% in test [2]; 100% in test [3]; 84.7% in test [4]; 105% in test [5]; 100% in test [6]. The results for the growth in [7], in [8] and in [9] were 96.4%, 94.1% and 101%, respectively.

`CC(C)(C)OC(=O)N1C=C/C(=C\Cn2cc(-c3ccccc3)nn2)CC1`: the growth in test [1] is 64%; in [2] it was 79.8%; in test [3], 73.7%; in test [4], 54.6%; in test [5], 98.6%; in test [6] it was 68.7%. Also, the growth in [7] is 67%; in test [8], 54.2%; in test [9], 65.2%.

Consider `COC(=O)c1c(C)[nH]c(/C=C2\N=C(c3ccc[nH]3)C=C2OC)c1C`, for which the growth in [1] was -72.8% (active); in test [2], -31.8% (active); in [3], 16.9%; in [4] it was -72.6% (active); in test [5], 0.549% (active); in [6] it was -69.1% (active). Further, the results for the growth in test [7], in test [8] and in [9] were -25% (active), 0.235% (active) and 1.37% (active), respectively.

For the molecule `CCOc1ccccc1/C=N\Nc1ccc(S(=O)(=O)c2ccc(N/N=C/c3ccccc3OCC)cc2)cc1`, the growth in [1] is 103%; in [2], 90.7%; in [3] it was 93.5%; in test [4], 66.5%; in test [5], 126%; in [6], 88.7%. In addition, the growth in [7] was 67.2%; in test [8], 113%; in [9] it was 80.8%.

As to `CO[C@H]1CC[C@@]2(C)C(=CC[C@H]3[C@@H]4C[C@H](O)C[C@@]4(C)CC[C@@H]32)C1`, the growth in [1] was 67.2%; in test [2] it was 76.4%; in test [3], 64.8%; in test [4], 66.1%; in test [5] it was 58.9%; in [6] it was 69.6%. The growth is 42.8% in test [7], 55.8% in test [8] and 33.5% in test [9].

For the molecule `O=C(CSc1nc2ccc([N+](=O)[O-])cc2[nH]1)Nc1cccc(Cl)c1`, the growth in test [1] was 7.44% (active); in test [2], 16.7%; in [3] it was 6.25% (active); in [4], 9.96% (active); in test [5], 37.8%; in test [6], 22.5%. Moreover, the growth in test [7] is 17.6%; in test [8], 5.48% (active); in test [9], 7.99% (active).

As for `Clc1ccc(/C=N/Nc2nc3ccccc3s2)c(Cl)c1`, the growth is 112% in test [1]; 66.9% in test [2]; 95.3% in test [3]; 68.2% in [4]; 95.4% in [5]; 82.8% in test [6]. The figures for the growth in test [7], in test [8] and in test [9] were 82%, 81.6% and 98.4%, respectively.

On to `COc1c(C(C)=O)c(OCCCCOc2c(C(C)=O)c(OC)c3ccoc3c2OC)c(OC)c2occc12`, for which the growth is 42% in test [1]; 56.7% in test [2]; 88.1% in [3]; 124% in [4]; 43.8% in test [5]; 75.7% in test [6]. Besides, the growth in test [7] was 68%; in test [8] it was 81.1%; in test [10], 58%; in [9], 36.2%.

For `Cc1ccc(S(=O)(=O)Oc2ccc(Br)cc2Br)cc1`, the growth in test [1] was 75.4%; in test [2] it was 83.3%; in test [3], 95.2%; in [4] it was 88.9%; in [5], 94.9%; in [6], 95.6%. For the same molecule, the growth in [7] is 65%; in test [8], 74.3%; in [9], 47.5%.

`CC[C@]1(O)CC2CN(CCc3c([nH]c4ccccc34)[C@@](C(=O)OC)(c3cc4c(cc3OC)N(C=O)[C@H]3[C@@](O)(C(=O)OC)[C@H](OC(C)=O)[C@]5(CC)C=CCN6CC[C@]43[C@@H]65)C2)C1` (some centres undefined): the growth in test [1] is 18.8%; in test [2], 47.4%; in test [3] it was 26.6%; in test [4], 56.3%; in test [5] it was 74.2%; in test [6], 34.4%. In addition, the growth in [7] was 48.9%; in test [8], -17.9% (active); in test [9], 21.6%.
